Records with an inconclusive call do not appear. Values without a mark were called inactive. Active and inactive are the calls of the source. The call rests on the fitted dose curve; tested in HEK293 reporter line.
experiment: qHTS for Inhibitors of the Functional Ribonucleoprotein Complex (vRNP) of Lassa (LASV) Arenavirus: LASV Primary Screen - GLuc reporter signal (AID 1347082); conditions: LASV minigenome vRNP, Gaussia luciferase reporter; series mostly up to 57.5 µM; activity change, negative = inhibition: at the top concentration; further: nearly all actives have a fitted effect of over 60% in size
On the % scale 0 is the no-effect control and ±100 the full control effect.

| Structure (SMILES) | activity change, negative = inhibition [%] | Potency |
| --- | --- | --- |
| O=C(O)c1cc([N+](=O)[O-])ccc1NCCCc1ccccc1 | 8.1 | – |
| CC(N)=O | – | inactive |
| NC(N)=NC(N)=Nc1cccc(Cl)c1 | 3.28 | – |
| Cc1cccc(C(=O)NCN2CCN(c3ccccc3C#N)CC2)c1 | -1.66 | – |
| O=C(O)[C@@H]1C[C@@H](C(=O)O)N1 | -2.08 | – |
| O=C(O)c1ccccc1Nc1cccc(OCc2ccc3ccccc3n2)c1 | 1.16 | – |
| COc1cc2c(CCNC(C)=O)c[nH]c2cc1O | – | inactive |
| O=[N+]([O-])c1cccc2cn[nH]c12 | -1.41 | – |
| CC(C)(C=O)Cc1cc(C(C)(C)C)c(O)c(C(C)(C)C)c1 | 14.2 | – |
| Cc1nc(N=Nc2ccc(S(=O)(=O)O)cc2S(=O)(=O)O)c(COP(=O)(O)O)c(C=O)c1O | -9.04 | – |
| O=C1CCC(c2ccc(-n3ccnc3)cc2)=NN1 | 0.642 | – |
| COc1ccc(C(=O)NCc2cccnc2)cc1C(=O)NCc1cccnc1 | 2.61 | – |
| COc1cc(CC(=O)O)ccc1O | -1.86 | – |
| CCCn1c(=O)c2[nH]c(C3CCCC3)nc2n(CCC)c1=O | 13.1 | – |
| O=[N+]([O-])c1cccc2c(Br)[nH]nc12 | 9.93 | – |
| Cc1ccc2c(c1)C(N1CCN(C)CC1)=Nc1cccnc1N2 | -4.24 | – |
| O=c1[nH]c(=O)c2nc3ccccc3nc2[nH]1 | -9.34 | – |
| CCCn1c(=O)c2[nH]c(-c3ccc(S(=O)(=O)O)cc3)nc2n(CCC)c1=O | -13 | – |
| COc1ccccc1N1CCN(CCN2C(=O)CC3(CCCC3)CC2=O)CC1 | 3.97 | – |
| CN[C@H](CC(=O)O)C(=O)O | – | inactive |

| Structure (SMILES) | activity change, negative = inhibition [%] | Potency |
| --- | --- | --- |
| CN(C)C(N)=NCCC[C@H](N)C(=O)O | – | inactive |
| c1ccc2c(c1)CC(N1CCN(c3cccc4c3OCCO4)CC1)C2 | 2.19 | – |
| CCCn1c(=O)c2c(ncn2C)n(CCC)c1=O | 10.4 | – |
| CCN(CC)CCOC(=O)c1cc(Cl)c(N)cc1OC | -1.79 | – |
| O=c1[nH]c2ccccc2c2ccccc12 | -0.29 | – |
| COc1ccccc1N1CCN(CCCCN2C(=O)c3ccccc3C2=O)CC1 | 0.945 | – |
| N=C(N)SCCc1cnc[nH]1 | 10.5 | – |
| CCn1c(=O)[nH]c2cc(Cl)c(Cl)cc21 | -4.93 | – |
| O=C(Nc1cccc(C(=O)Nc2ccc(S(=O)(=O)O)c3cc(S(=O)(=O)O)cc(S(=O)(=O)O)c23)c1)Nc1cccc(C(=O)Nc2ccc(S(=O)(=O)O)c3cc(S(=O)(=O)O)cc(S(=O)(=O)O)c23)c1 | -26.3 | – |
| COc1ccc(-c2ccc(N)[n+](CCCC(=O)O)n2)cc1 | -4.52 | – |
| O=C(OCCN1CCOCC1)C1(c2ccccc2)CCCCC1 | -2.12 | – |
| C[C@@H](NC(=O)/C(C#N)=C/c1ccc(O)c(O)c1)c1ccccc1 | -4.86 | – |
| NS(=O)(=O)c1cccc2c1c([N+](=O)[O-])cc1nc(O)c(O)nc12 | -15.7 | – |
| Cc1ccc([N+](=O)[O-])cc1S(=O)(=O)N(C)C | 12 | – |
| C#CCn1c(=O)c2c(ncn2C)n(C)c1=O | 4 | – |
| O=C(O)c1ccccc1Nc1ccccc1 | 1.94 | – |
| O=c1onc2cnc3ccccc3n12 | 0.635 | – |
| COc1ccc2c(c1)c(CC(=O)O)c(C)n2Cc1ccc(Cl)cc1 | -2.1 | – |
| O=C(c1cc(O)c(O)c([N+](=O)[O-])c1)c1ccccc1F | -9.12 | – |
| C[C@@H]1C(=O)NC2=Nc3cccc(Cl)c3CN21 | -26.1 | – |
